Measured values from PubChem BioAssay (Tox21).
Values without a mark were called inactive. The source made the active and inactive calls. The call rests on the fitted dose curve; in most records, active means well fitted curve in the direction sought with a large enough effect in the repeat runs; inconclusive means weak or mixed curves; inactive means flat fitted curve, though single readings scatter.

Assay: qHTS assay to test for compound auto fluorescence at 535 nm (green) in HepG2 cells (AID 720675)
Details: green autofluorescence 485/535 nm, 1 h; series mostly up to 91.3 µM; fluorescence, % of fluorescein control: at the top concentration
Excerpt: National Center for Advancing Translational Sciences [NCATS]
NIH Chemical Genomics Center [NCGC]
U.S. Environmental Protection Agency [EPA]
National Institutes of Environmental Health Sciences [NIEHS]
National Toxicology Program [NTP]
U.S. Food and Drug Administration [FDA]
Compound auto fluorescence often interferes with screening of the compound library against various biological targets and signaling pathways. Some of these compounds may have fluorophoric properties. Such properties may interfere with the assay outputs resulting in false positives and/or negatives. To decrease such complications and ensure the compound activities are relevant in terms of biological response, the Tox21 10K compound library was screened for auto fluorescence.
From the fluorophores used as reporter signals in our screening assays, the auto fluorescence equivalencies of compounds against three fluorophores have been evaluated: Triamterene, Fluorescein and Rose Bengal sodium for blue, green and red fluorescence, respectively. The fluorescence intensities were measured using Excitation/Emission wavelengths at 405/460nm, 485/535nm and 540/590nm for blue, green and red labels, respectively. This assay includes the green fluorescence data.
Tox21 Assay Protocol Summary:
2,000 HepG2 cells in 5 uL of culture medium (MEM containing 10% FBS) per well were dispensed into black wall/clear bottom 1536-well plates using a Multidrop Combi Dispenser (ThermoFisher Scientific, Waltham, MA). The assay plates were incubated overnight at 37 C to allow cell attachment to the well bottom, followed by the transfer of 23 nL compound or DMSO vehicle by a pintool work station (Kalypsys , San Diego, CA). After the assay plates were incubated for 1 hr at 37 C and 5% CO2, fluorescence intensities in the assay plates were measured by an Envision (PerkinElmer, Shelton, CT) plate reader using three labels for measuring blue, green and red fluorescence at […] 460, 535 and 590 nm respectively.
On the % scale 0 is the no-effect control and ±100 the full control effect.

SMILES	Potency	fluorescence, % of fluorescein control
Cc1c(C)c2c(c(C)c1O)CCC(C)(COc1ccc(CC3SC(=O)NC3=O)cc1)O2 (stereo not given)	inactive	
O=C1C=CC(=O)N1		0.0541% [at 95.7 µM]
C=CC(=O)OCC(CO)(COCC(COC(=O)C=C)(COC(=O)C=C)COC(=O)C=C)COC(=O)C=C		-0.009%
C/C=C(\C)C(=O)OCc1ccccc1		0.0071%
O=C1c2ccccc2Cc2ccccc21		0.158%
OCCN(CCO)c1nc(N2CCCCC2)c2nc(N(CCO)CCO)nc(N3CCCCC3)c2n1		8.34% [at 46 µM]
N=C1N=C(N)c2ccccc21		-0.0785%
Oc1ccc(N=Nc2ccccc2)cc1		0.0498% [at 95.7 µM]
C=C(C)C(=O)OCC[N+](C)(C)C		0.037%
CC[C@H]1O[C@]2(CC[C@@H]1C)C[C@@H]1C[C@@H](C/C=C(\C)C[C@@H](C)/C=C/C=C3\CO[C@@H]4[C@H](O)C(C)=C[C@@H](C(=O)O1)[C@]34O)O2		-0.0173%
CN1CCN(CCC(=O)N2c3ccccc3Sc3ccc(C(F)(F)F)cc32)CC1		0.0007% [at 46 µM]
CCCCCCCC[P+](CCCCCCCC)(CCCCCCCC)CCCCCCCC		0.12%
OCCCCCCCCCCCCBr		0.142% [at 95.7 µM]
Nc1ccccc1O		0.0685%
O=S1(=O)CC(Cl)(Cl)C(Cl)(Cl)C1		0.113%
CCCCCCCCCCCCCCCC[N+](C)(C)CCN(Cc1ccc(OC)cc1)c1ncccn1		-0.0711% [at 18.6 µM]
O=C(OC[C@H]1O[C@@H](OC(=O)c2cc(O)c(O)c(OC(=O)c3cc(O)c(O)c(O)c3)c2)[C@H](OC(=O)c2cc(O)c(O)c(OC(=O)c3cc(O)c(O)c(O)c3)c2)[C@@H](OC(=O)c2cc(O)c(O)c(OC(=O)c3cc(O)c(O)c(O)c3)c2)[C@@H]1OC(=O)c1cc(O)c(O)c(OC(=O)c2cc(O)c(O)c(O)c2)c1)c1cc(O)c(O)c(OC(=O)c2cc(O)c(O)c(O)c2)c1	inactive	
CCCCC(CC)CN=C(N)NC(N)=NCCCCCCN=C(N)NC(N)=NCC(CC)CCCC (stereo not given)		0.174% [at 46 µM]
[Cl][Au]([Cl])[Cl]		-0.174%
Nc1ccc2cc(S(=O)(=O)O)cc(O)c2c1N=Nc1ccccc1C(F)(F)F		-0.249%

SMILES	Potency	fluorescence, % of fluorescein control
CSc1ccc2c(c1)C(N1CCN(C)CC1)Cc1ccccc1S2 (stereo not given)		0.0786% [at 46 µM]
Cc1cccc2c1cc1ccc3cccc4ccc2c1c34		0.113% [at 95.7 µM]
C[n+]1ccn(Cc2ccccc2)c1		-0.0167%
CN(C)C(=O)C1(N2CCCCC2)CCN(CC[C@@]2(c3ccc(Cl)c(Cl)c3)CN(C(=O)c3ccccc3)CCO2)CC1		0.0514%
O=C(Nc1cccc(C(F)(F)F)c1)c1cc(Br)cc(Br)c1O	inactive	
O=C(O)c1cc(O)c2c(c1)C(=O)c1cccc(O)c1C2=O		0.0587% [at 95.7 µM]
CN(C)c1ccc(C2(c3ccc(N(C)C)cc3)OC(=O)c3cc(N(C)C)ccc32)cc1		-0.0893%
O=[N+]([O-])c1cc(Cl)c(Cl)c(Cl)c1Cl		-0.115%
CC(C)(C)CC(C)(C)c1ccc(OCCOCC[N+](C)(C)Cc2ccccc2)cc1	inactive	
CCN(Cc1cccnc1)C(=O)c1cccc(Cl)c1[C@]1(C)C(=O)N(Cc2ccc(OC)cc2OC)c2ccc(Cl)cc21		-0.039%
CNc1ccc(O)cc1		0.27%
Oc1ccc2cc(SSc3ccc4cc(O)ccc4c3)ccc2c1	inactive	
CC[C@@]1(O)C(=O)OCc2c1cc1n(c2=O)Cc2cc3c(CN(C)C)c(O)ccc3nc2-1		4.53% [at 46 µM]
CCOC(=O)O[C@H](C)OC(=O)c1ccc2c(c1)cc(C(=O)NC1CCN(C(C)C)CC1)n2Cc1cc(-c2ccc(Cl)s2)on1		0.345%
c1ccc(CSCc2ccccc2)cc1		-0.0198%
CCN(CC)CCNC(=O)c1c(C)[nH]c(/C=C2\C(=O)Nc3ccc(F)cc32)c1C		2.3% [at 46 µM]
C=CC(=O)OCCn1c(=O)n(CCOC(=O)C=C)c(=O)n(CCOC(=O)C=C)c1=O		-0.139%
CCc1cc(Cc2cc(CC)cc(C(C)(C)C)c2O)c(O)c(C(C)(C)C)c1		0.0775%
CC(C)=CCOc1ccc(/C=C/C(=O)c2ccc(OCC=C(C)C)cc2OCC(=O)O)cc1		0.0201% [at 46 µM]
CCCCCCCC/C=C\CCCCCCCCOCCO		0.116% [at 95.7 µM]
